Experiment [1] concerns the target Protein kinase C gamma type (Homo sapiens) (UniProt P05129). To be noted: at 1 µM.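 Note: each value is an averaged percent inhibition of the enzyme.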
For experiment [2], the target named is T1, Protein kinase C iota type (Homo sapiens) (UniProt P41743).
T1 sequence (whole entry): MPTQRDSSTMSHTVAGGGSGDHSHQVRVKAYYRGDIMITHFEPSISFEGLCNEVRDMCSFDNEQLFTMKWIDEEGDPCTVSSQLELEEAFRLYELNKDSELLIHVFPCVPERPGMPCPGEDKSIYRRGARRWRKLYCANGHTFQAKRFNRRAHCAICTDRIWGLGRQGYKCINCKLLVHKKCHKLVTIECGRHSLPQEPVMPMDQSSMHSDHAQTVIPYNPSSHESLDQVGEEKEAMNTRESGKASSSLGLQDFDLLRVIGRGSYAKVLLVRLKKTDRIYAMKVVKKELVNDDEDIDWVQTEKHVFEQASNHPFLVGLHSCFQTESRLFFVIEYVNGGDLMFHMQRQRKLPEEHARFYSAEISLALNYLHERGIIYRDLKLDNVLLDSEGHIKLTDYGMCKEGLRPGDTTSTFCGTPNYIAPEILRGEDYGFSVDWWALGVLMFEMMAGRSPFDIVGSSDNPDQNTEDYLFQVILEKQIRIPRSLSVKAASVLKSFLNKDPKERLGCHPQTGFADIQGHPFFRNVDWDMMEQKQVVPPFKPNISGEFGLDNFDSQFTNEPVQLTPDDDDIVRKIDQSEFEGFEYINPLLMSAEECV
The note with it: at 0.1 µM.

Experiment [3] addresses T1, Protein kinase C iota type (Homo sapiens). The note with it: at 1 µM.
For experiment [4], the target named is Protein kinase C theta type (Homo sapiens) (UniProt Q04759). To be noted: at 0.1 µM.
Sequence of Protein kinase C theta type (Homo sapiens) (Q04759 whole entry, looked up): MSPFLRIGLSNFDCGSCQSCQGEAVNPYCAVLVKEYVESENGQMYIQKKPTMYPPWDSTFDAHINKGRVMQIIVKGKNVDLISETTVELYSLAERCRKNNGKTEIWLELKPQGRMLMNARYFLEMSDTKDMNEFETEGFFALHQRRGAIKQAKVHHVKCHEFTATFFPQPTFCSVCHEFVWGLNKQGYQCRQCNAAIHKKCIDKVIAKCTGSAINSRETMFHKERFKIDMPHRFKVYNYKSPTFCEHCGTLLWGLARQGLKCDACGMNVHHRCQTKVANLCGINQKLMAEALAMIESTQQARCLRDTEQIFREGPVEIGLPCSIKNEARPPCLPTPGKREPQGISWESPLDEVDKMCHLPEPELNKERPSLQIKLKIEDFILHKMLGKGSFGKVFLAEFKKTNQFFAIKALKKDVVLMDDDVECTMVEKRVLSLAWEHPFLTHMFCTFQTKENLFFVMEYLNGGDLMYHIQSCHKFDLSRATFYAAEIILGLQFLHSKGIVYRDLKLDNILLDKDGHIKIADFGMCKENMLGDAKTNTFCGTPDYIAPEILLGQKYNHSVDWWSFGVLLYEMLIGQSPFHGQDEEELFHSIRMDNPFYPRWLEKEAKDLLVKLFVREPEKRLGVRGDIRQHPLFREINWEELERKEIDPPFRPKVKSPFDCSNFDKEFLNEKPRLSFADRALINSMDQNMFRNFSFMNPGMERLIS
For experiment [5] the target is unchanged. The note with it: at 1 µM.
Experiment [6] has as its target Protein kinase C beta type (Homo sapiens) (UniProt P05771). The note with it: at 0.1 µM.
For experiment [7] the target is unchanged. To be noted: at 1 µM.
The target of experiment [8] is T2, Serine/threonine-protein kinase D1 (Homo sapiens) (UniProt Q15139).
T2 sequence (whole entry): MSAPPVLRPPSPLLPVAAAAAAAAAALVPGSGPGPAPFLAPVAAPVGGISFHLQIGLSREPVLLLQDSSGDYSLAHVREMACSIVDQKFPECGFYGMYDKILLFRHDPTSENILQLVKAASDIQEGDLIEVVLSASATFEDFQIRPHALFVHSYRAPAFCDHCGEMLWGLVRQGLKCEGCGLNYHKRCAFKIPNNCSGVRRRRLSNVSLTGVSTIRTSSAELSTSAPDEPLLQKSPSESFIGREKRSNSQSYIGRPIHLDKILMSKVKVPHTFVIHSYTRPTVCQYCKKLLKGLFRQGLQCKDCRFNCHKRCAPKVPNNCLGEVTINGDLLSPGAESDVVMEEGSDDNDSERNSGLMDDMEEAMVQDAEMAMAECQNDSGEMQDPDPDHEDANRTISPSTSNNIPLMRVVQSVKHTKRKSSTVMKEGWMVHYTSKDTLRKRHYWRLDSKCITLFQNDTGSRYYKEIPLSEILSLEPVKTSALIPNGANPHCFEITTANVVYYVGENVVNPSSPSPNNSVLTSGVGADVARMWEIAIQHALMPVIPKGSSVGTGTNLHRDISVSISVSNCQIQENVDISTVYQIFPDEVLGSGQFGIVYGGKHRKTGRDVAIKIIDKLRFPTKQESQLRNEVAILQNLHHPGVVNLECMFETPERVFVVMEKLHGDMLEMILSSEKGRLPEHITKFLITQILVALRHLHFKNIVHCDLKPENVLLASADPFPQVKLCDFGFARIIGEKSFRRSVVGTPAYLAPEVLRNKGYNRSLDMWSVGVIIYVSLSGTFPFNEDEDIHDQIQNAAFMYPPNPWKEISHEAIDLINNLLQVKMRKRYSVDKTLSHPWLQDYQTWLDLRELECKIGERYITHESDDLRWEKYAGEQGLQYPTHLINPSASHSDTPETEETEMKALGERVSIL
The note with it: at 0.1 µM.

Experiment [9] addresses T2, Serine/threonine-protein kinase D1 (Homo sapiens). The note with it: at 1 µM.
Experiment [10] deals with T3, Serine/threonine-protein kinase D2 (Homo sapiens) (UniProt Q9BZL6).
T3 sequence (whole entry): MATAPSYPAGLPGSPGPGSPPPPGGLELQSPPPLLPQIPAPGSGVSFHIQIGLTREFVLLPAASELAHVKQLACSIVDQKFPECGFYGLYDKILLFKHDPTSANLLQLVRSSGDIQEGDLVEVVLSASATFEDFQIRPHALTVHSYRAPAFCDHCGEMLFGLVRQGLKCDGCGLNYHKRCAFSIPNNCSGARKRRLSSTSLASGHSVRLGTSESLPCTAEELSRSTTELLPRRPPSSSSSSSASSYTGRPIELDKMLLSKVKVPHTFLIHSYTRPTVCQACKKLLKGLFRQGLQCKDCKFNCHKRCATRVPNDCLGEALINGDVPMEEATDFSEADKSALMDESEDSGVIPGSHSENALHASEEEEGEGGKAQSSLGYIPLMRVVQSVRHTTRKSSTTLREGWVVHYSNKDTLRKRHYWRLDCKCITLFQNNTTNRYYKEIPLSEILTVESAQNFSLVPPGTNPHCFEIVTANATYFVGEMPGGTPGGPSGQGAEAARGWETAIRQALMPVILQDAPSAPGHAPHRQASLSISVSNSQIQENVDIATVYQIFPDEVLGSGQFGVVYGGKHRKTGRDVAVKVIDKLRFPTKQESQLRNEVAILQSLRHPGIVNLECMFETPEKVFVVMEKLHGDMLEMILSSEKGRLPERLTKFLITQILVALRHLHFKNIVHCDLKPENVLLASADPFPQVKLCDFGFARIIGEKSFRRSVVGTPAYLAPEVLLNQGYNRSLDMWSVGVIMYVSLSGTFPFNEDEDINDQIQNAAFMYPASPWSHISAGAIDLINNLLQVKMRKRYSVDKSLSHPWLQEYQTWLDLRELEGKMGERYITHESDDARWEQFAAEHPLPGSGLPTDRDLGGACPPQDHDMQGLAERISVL
To be noted: at 0.1 µM.

Experiment [11] addresses T3, Serine/threonine-protein kinase D2 (Homo sapiens). The note with it: at 1 µM.
For experiment [12], the target named is T4, Serine/threonine-protein kinase D3 (Homo sapiens) (UniProt O94806).
T4 sequence (whole entry): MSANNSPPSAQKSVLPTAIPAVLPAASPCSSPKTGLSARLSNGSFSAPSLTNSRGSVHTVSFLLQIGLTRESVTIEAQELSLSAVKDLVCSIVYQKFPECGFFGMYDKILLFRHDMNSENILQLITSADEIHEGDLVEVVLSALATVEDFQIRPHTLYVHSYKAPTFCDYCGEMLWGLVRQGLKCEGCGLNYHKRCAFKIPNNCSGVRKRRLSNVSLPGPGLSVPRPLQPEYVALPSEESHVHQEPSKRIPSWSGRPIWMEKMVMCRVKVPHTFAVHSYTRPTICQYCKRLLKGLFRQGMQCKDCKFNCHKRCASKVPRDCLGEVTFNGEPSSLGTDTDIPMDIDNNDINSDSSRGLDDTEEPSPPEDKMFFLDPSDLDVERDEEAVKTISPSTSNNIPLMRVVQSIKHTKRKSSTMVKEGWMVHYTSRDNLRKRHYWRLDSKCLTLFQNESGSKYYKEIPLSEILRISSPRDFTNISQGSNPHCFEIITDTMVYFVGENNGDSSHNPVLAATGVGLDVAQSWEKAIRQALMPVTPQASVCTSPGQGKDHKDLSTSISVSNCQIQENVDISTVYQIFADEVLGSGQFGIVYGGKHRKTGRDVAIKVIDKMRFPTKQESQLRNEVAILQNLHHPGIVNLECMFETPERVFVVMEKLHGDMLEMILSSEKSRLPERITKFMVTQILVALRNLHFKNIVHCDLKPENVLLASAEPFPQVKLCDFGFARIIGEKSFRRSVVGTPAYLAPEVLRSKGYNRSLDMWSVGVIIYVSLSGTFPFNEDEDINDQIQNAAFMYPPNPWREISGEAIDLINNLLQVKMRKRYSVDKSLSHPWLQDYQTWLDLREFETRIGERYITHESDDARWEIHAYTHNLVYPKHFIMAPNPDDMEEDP
To be noted: at 0.1 µM.

The target of experiment [13] is T4, Serine/threonine-protein kinase D3 (Homo sapiens). The note with it: at 1 µM.
Experiment [14] deals with T5, cGMP-dependent protein kinase 1 (Homo sapiens) (UniProt Q13976).
T5 sequence (whole entry): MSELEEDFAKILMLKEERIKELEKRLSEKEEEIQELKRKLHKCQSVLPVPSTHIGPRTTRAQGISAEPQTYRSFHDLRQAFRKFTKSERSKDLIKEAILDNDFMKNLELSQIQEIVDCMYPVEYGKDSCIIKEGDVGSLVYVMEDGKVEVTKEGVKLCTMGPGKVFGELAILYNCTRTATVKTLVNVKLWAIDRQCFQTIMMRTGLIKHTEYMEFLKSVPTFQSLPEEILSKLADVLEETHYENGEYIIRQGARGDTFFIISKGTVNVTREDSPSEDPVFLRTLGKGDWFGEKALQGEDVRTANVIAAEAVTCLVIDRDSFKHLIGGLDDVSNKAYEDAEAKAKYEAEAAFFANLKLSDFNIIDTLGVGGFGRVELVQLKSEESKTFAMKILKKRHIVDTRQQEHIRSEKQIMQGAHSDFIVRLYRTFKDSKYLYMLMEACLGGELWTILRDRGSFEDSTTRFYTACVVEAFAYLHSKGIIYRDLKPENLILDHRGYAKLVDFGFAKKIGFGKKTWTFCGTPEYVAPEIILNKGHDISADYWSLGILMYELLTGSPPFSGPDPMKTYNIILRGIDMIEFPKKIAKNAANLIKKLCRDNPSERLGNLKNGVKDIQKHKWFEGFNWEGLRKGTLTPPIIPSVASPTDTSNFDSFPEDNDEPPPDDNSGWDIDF
The note with it: at 0.1 µM.

Experiment [15] deals with T5, cGMP-dependent protein kinase 1 (Homo sapiens). The note with it: at 1 µM.
In experiment [16] the target is T6, cGMP-dependent protein kinase 2 (Homo sapiens) (UniProt Q13237).
T6 sequence (whole entry): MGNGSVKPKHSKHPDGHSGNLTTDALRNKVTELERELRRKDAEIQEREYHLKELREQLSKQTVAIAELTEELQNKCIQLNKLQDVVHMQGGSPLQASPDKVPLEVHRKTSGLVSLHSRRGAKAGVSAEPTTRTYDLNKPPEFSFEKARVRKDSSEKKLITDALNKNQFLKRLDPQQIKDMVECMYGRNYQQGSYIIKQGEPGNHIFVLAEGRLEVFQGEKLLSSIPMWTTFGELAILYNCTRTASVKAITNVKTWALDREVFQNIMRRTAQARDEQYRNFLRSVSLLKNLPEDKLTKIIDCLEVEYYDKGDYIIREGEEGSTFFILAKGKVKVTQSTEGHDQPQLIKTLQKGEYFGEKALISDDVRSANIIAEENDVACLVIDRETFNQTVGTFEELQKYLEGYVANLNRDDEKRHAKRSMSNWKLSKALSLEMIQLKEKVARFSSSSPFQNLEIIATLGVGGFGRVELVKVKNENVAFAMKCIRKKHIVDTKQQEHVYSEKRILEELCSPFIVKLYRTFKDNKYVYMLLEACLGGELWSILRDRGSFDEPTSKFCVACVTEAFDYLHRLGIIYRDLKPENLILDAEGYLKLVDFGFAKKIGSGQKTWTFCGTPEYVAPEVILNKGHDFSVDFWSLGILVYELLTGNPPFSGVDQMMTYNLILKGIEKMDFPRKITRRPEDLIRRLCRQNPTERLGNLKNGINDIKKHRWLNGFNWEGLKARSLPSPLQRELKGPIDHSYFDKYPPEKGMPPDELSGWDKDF
The note with it: at 0.1 µM.

The target in experiment [17] is T6, cGMP-dependent protein kinase 2 (Homo sapiens). The note with it: at 1 µM.
Experiment [18] addresses T7, cAMP-dependent protein kinase catalytic subunit PRKX (Homo sapiens) (UniProt P51817).
T7 sequence (whole entry): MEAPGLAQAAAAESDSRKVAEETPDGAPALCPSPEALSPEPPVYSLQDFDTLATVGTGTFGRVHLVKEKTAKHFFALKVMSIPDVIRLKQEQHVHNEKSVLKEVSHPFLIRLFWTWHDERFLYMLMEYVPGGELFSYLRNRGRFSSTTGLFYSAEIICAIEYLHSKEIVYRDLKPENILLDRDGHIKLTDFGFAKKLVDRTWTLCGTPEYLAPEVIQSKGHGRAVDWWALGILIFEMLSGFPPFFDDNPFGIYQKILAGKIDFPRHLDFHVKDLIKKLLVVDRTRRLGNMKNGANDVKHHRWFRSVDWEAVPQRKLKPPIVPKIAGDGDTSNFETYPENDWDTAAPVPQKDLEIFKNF
To be noted: at 0.1 µM.

The target in experiment [19] is T7, cAMP-dependent protein kinase catalytic subunit PRKX (Homo sapiens). The note with it: at 1 µM.
Experiment [20] deals with Rho-associated protein kinase 1 (Homo sapiens) (UniProt Q13464). The note with it: at 0.1 µM.
Sequence of Rho-associated protein kinase 1 (Homo sapiens) (Q13464 2-1354 limits assumed): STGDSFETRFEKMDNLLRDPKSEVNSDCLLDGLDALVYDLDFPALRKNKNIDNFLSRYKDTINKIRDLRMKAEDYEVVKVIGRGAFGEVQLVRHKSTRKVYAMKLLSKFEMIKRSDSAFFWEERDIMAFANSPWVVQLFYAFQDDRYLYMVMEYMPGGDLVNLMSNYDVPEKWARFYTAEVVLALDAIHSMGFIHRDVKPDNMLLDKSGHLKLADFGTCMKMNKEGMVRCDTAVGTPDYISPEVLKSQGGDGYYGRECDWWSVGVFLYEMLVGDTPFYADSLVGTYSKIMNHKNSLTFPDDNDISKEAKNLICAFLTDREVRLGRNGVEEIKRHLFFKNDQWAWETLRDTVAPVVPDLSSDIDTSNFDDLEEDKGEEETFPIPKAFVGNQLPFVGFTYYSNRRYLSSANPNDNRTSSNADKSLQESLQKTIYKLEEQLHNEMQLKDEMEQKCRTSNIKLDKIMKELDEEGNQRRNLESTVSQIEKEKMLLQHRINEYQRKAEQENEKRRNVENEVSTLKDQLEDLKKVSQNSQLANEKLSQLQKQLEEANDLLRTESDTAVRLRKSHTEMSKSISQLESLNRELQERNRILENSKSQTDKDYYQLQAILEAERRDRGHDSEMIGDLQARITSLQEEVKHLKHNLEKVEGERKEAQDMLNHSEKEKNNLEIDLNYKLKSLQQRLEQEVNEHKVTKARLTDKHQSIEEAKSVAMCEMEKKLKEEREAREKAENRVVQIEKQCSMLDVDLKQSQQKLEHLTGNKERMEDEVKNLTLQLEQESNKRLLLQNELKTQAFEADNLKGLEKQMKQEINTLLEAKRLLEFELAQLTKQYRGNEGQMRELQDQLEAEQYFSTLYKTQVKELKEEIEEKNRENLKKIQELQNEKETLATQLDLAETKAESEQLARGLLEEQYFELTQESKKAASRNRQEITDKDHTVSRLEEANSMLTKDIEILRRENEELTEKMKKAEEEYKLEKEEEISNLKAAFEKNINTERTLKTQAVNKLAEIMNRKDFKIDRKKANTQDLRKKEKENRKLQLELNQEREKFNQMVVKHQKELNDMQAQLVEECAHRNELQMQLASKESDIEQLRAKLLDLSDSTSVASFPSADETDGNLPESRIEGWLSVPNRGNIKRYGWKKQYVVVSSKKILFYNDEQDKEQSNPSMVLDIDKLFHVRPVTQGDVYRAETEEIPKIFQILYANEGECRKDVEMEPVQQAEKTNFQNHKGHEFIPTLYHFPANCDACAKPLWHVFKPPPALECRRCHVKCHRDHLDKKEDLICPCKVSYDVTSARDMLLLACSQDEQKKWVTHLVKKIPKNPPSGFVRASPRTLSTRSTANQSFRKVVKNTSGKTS

Sequence of Protein kinase C beta type (Homo sapiens) (P05771 2-671 limits assumed): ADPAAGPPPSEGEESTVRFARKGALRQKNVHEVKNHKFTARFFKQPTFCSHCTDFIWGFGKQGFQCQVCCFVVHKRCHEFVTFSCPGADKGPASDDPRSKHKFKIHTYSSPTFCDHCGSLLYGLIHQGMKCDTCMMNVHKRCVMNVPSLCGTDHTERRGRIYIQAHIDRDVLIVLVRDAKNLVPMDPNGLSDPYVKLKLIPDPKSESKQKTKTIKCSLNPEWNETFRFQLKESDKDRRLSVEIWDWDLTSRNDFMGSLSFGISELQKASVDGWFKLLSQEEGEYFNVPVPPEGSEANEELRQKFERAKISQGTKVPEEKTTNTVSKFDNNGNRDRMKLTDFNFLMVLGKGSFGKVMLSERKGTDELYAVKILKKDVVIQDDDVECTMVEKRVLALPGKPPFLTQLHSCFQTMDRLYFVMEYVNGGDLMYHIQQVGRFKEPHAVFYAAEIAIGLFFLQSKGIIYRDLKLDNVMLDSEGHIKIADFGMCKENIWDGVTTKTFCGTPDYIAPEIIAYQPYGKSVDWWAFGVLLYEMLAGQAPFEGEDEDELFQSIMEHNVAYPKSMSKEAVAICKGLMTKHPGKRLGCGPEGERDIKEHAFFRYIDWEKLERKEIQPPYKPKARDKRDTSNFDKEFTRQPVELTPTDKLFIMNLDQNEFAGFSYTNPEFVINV

With `CS(=O)(=O)CCNCc1coc(-c2ccc3ncnc(Nc4ccc(OCc5ccccc5)cc4)c3c2)c1`, the inhibition (usually the drop in the measured response relative to a control, in per cent) in experiment [1] is 4.91%; in experiment [2] it was 1.33%; in experiment [3] it was 0.97%; in experiment [4], 1.31%; in [5] it was 1.25%; in [6], -0.17%. Also, the inhibition in experiment [7] was 1.35%; in experiment [8], 1.97%; in [9] it was 2.95%; in experiment [10] it was 2.53%; in [11], 2.1%; in experiment [12], 2.3%. Also, the inhibition worked out at 3.06% in [13]; 1.72% in [14]; 3.25% in experiment [15]; 1.73% in [16]; 3.41% in experiment [17]; 1.12% in [18]. Also, the inhibition came out at 0.96% in [19] and 0.65% in experiment [20].
With `COC(=O)Nc1nc2ccc(Oc3ccc(NC(=O)Nc4cccc(Cl)c4)cc3)cc2[nH]1`, the inhibition in experiment [1] was -1.47%; in experiment [2] it was 0.42%; in [3] it was 0.23%; in experiment [4], 0.36%; in experiment [5] it was 0.17%; in experiment [6], 0.5%. Further, the inhibition is 0.57% in experiment [7]; 2.7% in [8]; 3.03% in experiment [9]; 1.6% in experiment [10]; 2.04% in [11]; 0.95% in experiment [12]. In addition, the inhibition in experiment [13] was 3.39%; in experiment [14] it was 0.03%; in experiment [15], -0.55%; in experiment [16], 0.27%; in [17], -0.85%; in experiment [18], 0.22%. In addition, the values for the inhibition in [19] and in experiment [20] were -1.01% and 0.69%, respectively.

The values above are taken from ChEMBL document CHEMBL1961873, “Compounds: GSK PKIS; Assays: Nanosyn kinase panel” (2012).
